For some assays here: Potency and affinity values are given separately. Calls of active or inactive are those of the source. Unless noted, no rule for the calls is given here.
Assays:
[1] = antimalarial activity against Dd2 strain (AID 2302;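 active = growth inhibition above 50% at the single 2 µM test dose, taken to imply half-maximal potency below 2 µM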;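 also: 0% = DMSO untreated growth and 100% = chloroquine plus artemisinin killed control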); conditions: P. falciparum Dd2 in RBCs, LDH growth readout, 72 h; at 2 µM; active compounds read high
[2] = HepG2 cytotoxicity, primary screen, cytotoxicity control for P. falciparum antimalarial project, cell-based, ATP luminescence (AID 2303;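 active = inhibition above 50%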;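 also: 0% = DMSO wells and 100% = digitonin-killed cells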); conditions: HepG2 viability, 24-48 h, at 10 µM, active compounds read high
[3] = molecular target: L-lactate dehydrogenase (Plasmodium falciparum (isolate CDC / Honduras)) (UniProt Q27743); experiment: PfLDH activity inhibition – cell lysate, 3D7 strain, counter-screen for P. falciparum growth inhibition project (AID 2304);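 also: 0% = vehicle and 100% = reference inhibitor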; conditions: P. falciparum 3D7 crude extract, LDH APAD/NBT absorbance; at 2 µM; active compounds read high
L-lactate dehydrogenase (Plasmodium falciparum (isolate CDC / Honduras)), sequence (Q27743 whole entry, looked up): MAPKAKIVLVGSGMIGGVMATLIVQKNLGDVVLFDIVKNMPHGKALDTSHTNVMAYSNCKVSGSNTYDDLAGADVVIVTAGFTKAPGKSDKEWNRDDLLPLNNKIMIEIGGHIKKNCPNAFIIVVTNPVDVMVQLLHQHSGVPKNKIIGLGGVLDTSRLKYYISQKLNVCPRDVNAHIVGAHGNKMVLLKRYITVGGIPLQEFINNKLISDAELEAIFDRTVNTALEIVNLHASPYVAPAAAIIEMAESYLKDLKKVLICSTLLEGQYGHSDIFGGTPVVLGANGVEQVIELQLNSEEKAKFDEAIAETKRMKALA

[4] = inhibition of 3D7 malaria parasite growth – strain 3D7 (AID 2306);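 also: 0% = DMSO wells and 100% = chloroquine plus artemisinin control wells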; conditions: P. falciparum 3D7 erythrocytic growth, LDH absorbance, 72 h; at 2 µM; active compounds read high
[5] = molecular target: Calcium-dependent protein kinase 1 (Plasmodium falciparum (isolate 3D7)) (UniProt P62344); experiment: PfCDPK1 kinase inhibitors, biochemical, TCAMS library (AID 1159585; cut-off not given, nearly all actives have IC50 up to about 0.98 µM;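 also: inhibitors leave more ATP so luminescence rises with inhibition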); conditions: recombinant PfCDPK1, Kinase-Glo ATP depletion luminescence
Calcium-dependent protein kinase 1 (Plasmodium falciparum (isolate 3D7)), sequence (P62344 whole entry, looked up): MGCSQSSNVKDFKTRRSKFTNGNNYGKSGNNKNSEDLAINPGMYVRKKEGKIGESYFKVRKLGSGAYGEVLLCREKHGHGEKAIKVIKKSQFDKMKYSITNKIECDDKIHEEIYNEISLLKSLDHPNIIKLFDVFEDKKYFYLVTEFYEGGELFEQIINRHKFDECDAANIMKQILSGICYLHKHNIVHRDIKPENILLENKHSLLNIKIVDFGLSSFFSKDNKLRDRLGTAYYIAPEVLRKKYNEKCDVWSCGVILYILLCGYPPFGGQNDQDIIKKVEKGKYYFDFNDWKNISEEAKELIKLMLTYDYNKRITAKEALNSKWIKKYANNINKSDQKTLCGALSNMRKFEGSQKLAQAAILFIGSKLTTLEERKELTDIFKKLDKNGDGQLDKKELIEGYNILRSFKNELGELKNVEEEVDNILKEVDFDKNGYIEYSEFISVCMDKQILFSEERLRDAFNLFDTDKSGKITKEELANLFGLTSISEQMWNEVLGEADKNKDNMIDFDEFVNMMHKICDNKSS

[6] = molecular target: Plasmodium falciparum protein kinase 6 (PK6, PF3D7_1337100) (UniProt Q8IDW1); experiment: PfPK6 kinase inhibitors, biochemical, TCAMS library (AID 1159586); conditions: recombinant PfPK6, Kinase-Glo ATP depletion luminescence
Plasmodium falciparum protein kinase 6 (PK6, PF3D7_1337100), sequence (Q8IDW1 1-305): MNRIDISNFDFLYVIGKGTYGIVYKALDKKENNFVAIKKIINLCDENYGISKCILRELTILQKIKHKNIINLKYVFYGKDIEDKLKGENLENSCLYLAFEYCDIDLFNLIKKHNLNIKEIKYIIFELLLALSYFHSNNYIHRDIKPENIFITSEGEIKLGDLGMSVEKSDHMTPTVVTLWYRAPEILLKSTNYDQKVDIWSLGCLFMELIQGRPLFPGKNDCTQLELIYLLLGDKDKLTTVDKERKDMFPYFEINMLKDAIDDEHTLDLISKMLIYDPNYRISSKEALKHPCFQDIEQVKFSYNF

[7] = molecular target: Protein kinase 7 (PK7), Plasmodium falciparum 3D7 (PF3D7_0213400) (UniProt Q7YTF7); experiment: inhibition of Plasmodium PK7 catalytic activity – biochemical, TCAMS antimalarial set, Kinase-Glo luminescence (AID 1159587); conditions: recombinant PfPK7, Kinase-Glo ATP depletion luminescence
Protein kinase 7 (PK7), Plasmodium falciparum 3D7 (PF3D7_0213400), sequence (Q7YTF7 1-343): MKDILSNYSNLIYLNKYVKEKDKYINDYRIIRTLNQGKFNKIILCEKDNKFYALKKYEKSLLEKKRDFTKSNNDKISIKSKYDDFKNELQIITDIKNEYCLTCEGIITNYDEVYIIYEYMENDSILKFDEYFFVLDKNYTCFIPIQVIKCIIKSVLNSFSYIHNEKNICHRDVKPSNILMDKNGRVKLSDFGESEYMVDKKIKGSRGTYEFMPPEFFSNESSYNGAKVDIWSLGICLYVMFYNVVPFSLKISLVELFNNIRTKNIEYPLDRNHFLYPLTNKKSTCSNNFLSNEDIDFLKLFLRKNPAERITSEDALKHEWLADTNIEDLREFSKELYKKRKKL

[8] = molecular target: Calcium-dependent protein kinase 4 (Plasmodium falciparum (isolate 3D7)) (UniProt Q8IBS5); experiment: PfCDPK4 kinase inhibitors, biochemical, TCAMS library (AID 1159588; cut-off not given, nearly all actives have IC50 up to about 0.91 µM); conditions: recombinant PfCDPK4, Kinase-Glo ATP depletion luminescence
Calcium-dependent protein kinase 4 (Plasmodium falciparum (isolate 3D7)), sequence (Q8IBS5 whole entry, looked up): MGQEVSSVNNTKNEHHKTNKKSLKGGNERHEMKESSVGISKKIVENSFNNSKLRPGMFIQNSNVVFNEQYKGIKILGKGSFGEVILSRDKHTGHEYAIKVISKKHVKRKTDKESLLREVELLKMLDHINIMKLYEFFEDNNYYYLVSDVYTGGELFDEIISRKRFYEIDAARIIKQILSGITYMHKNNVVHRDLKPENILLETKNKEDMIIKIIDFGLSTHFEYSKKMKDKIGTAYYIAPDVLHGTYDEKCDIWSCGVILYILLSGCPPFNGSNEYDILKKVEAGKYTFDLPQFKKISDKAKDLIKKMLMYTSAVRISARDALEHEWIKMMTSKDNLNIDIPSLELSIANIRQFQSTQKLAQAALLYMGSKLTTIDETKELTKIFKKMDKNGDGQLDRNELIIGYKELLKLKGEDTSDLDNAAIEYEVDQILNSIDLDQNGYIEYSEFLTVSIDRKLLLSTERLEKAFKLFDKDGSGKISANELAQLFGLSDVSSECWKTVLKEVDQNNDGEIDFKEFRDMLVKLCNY

COc1ccc2nccc(NC(=O)C3(O)CCC(NCc4ccc5c(c4)NCCS5)CC3)c2n1 (stereo unspecified)
inactive: inhibition [2] 1% | inhibition [3] -1% | outcome [5] | outcome [6] | outcome [7] | outcome [8]
active: growth inhibition [1] 64% | growth inhibition [4] 93%

Cc1ccccc1C1CCN(C2CCC(NC(=O)c3cc4cc(C(C)C)ccc4[nH]3)CC2)CC1 (stereo unspecified)
active: growth inhibition [1] 100% | inhibition [2] 100% | growth inhibition [4] 99%
inactive: inhibition [3] -3% | outcome [5] | outcome [6] | outcome [7] | outcome [8]

COc1cc2nccc(Nc3cc(C)cc(O)c3)c2cc1OC
inactive: growth inhibition [1] -2% | inhibition [2] -6% | inhibition [3] 0% | outcome [5] | outcome [6] | outcome [7] | outcome [8]
active: growth inhibition [4] 97%

Cc1c(N=O)cc(C(C)(C)C)c(O)c1C(=O)Nc1ccc([N+](=O)[O-])cc1Cl
inactive: inhibition [3] 1% | outcome [5] | outcome [6] | outcome [7] | outcome [8]
active: growth inhibition [1] 98% | inhibition [2] 72% | growth inhibition [4] 100%

Cc1noc(C)c1C(=O)N1CCCC(c2[nH]c3c(C)cccc3c2-c2ccncc2)C1 (stereo unspecified)
active: growth inhibition [1] 101% | growth inhibition [4] 102%
inactive: inhibition [2] 16% | inhibition [3] 6% | outcome [5] | outcome [6] | outcome [7] | outcome [8]

Cc1ccccc1C1CCN(C2CCC(NC(=O)c3ccc(-c4cccs4)s3)CC2)CC1 (stereo unspecified)
active: growth inhibition [1] 54% | inhibition [2] 58% | growth inhibition [4] 101%
inactive: inhibition [3] -2% | outcome [5] | outcome [6] | outcome [7] | outcome [8]

NC(N)=NC(=O)Nc1cc(Br)c(Cl)c(Br)c1
inactive: inhibition [2] 0% | inhibition [3] 4% | outcome [5] | outcome [6] | outcome [7] | outcome [8]
active: growth inhibition [1] 83% | growth inhibition [4] 101%

O=C(CCc1cccnc1)Nc1cccc(-c2ccc(-c3nc4ccc(C(F)(F)F)cc4[nH]3)s2)c1
inactive: growth inhibition [1] 13% | inhibition [2] 35% | inhibition [3] 2% | outcome [5] | outcome [6] | outcome [7] | outcome [8]
active: growth inhibition [4] 89%

CC(=O)Oc1cc(C)ccc1C1CCN(CCCCNC(=O)c2ccc(-c3ccc(C(F)(F)F)cc3)cc2)CC1
active: growth inhibition [1] 94% | inhibition [2] 54% | growth inhibition [4] 100%
inactive: inhibition [3] -7% | outcome [5] | outcome [6] | outcome [7] | outcome [8]

CCCC(C)NC(=O)c1cnn(-c2ccc(C(C)(C)C)cc2)c1OCc1ccc(Br)cc1 (stereo unspecified)
inactive: inhibition [2] 17% | inhibition [3] 0% | outcome [5] | outcome [6] | outcome [7] | outcome [8]
active: growth inhibition [1] 64% | growth inhibition [4] 84%

O=C1OC(c2ccccc2)(c2ccccc2)CN1C1CCN(Cc2ccc(O)c(Cl)c2)C1 (stereo unspecified)
active: growth inhibition [1] 93% | growth inhibition [4] 100%
inactive: inhibition [2] 10% | inhibition [3] 3% | outcome [5] | outcome [6] | outcome [7] | outcome [8]

Cc1cccc2[nH]c(-c3cccc(-c4ccc(C(=O)NCc5ccccc5S(C)(=O)=O)cc4)c3)nc12
inactive: growth inhibition [1] 27% | inhibition [2] 17% | inhibition [3] 1% | outcome [5] | outcome [6] | outcome [7] | outcome [8]
active: growth inhibition [4] 100%

O=C(Nc1ccc(-c2cccc(-c3nc4ccc(F)cc4[nH]3)c2)cc1)c1cnn2cccnc12
inactive: growth inhibition [1] 25% | inhibition [2] 10% | inhibition [3] -1% | outcome [5] | outcome [6] | outcome [7] | outcome [8]
active: growth inhibition [4] 98%

COc1cccc(-c2cc3nc4c(c(NCCCn5ccnc5)n3n2)CCCC4)c1
active: growth inhibition [1] 66% | growth inhibition [4] 100%
inactive: inhibition [2] 10% | inhibition [3] -2% | outcome [5] | outcome [6] | outcome [7] | outcome [8]

Cc1ccc(C)c(Cn2c(N3CCC(C(=O)NCc4cccs4)CC3)nc3ccccc32)c1
active: growth inhibition [1] 73% | growth inhibition [4] 89%
inactive: inhibition [2] -2% | inhibition [3] -6% | outcome [5] | outcome [6] | outcome [7] | outcome [8]

COc1ccc(Nc2c3ccc(Cl)cc3nc3ccc(OC)cc23)cc1
inactive: inhibition [2] 14% | inhibition [3] 3% | outcome [5] | outcome [6] | outcome [7] | outcome [8]
active: growth inhibition [1] 99% | growth inhibition [4] 94%

CC[C@H](C)CNC(=O)c1cncc(-c2ccc(CNCCOc3ccccc3)cc2)c1
inactive: growth inhibition [1] 0% | inhibition [2] 7% | inhibition [3] 3% | outcome [5] | outcome [6] | outcome [7] | outcome [8]
active: growth inhibition [4] 90%

Cc1cc(N2CCC(NS(=O)(=O)c3ccccc3)CC2)nc(Nc2cccc(C#N)c2)n1
active: inhibition [2] 52% | growth inhibition [4] 93%
inactive: growth inhibition [1] 29% | inhibition [3] 3% | outcome [5] | outcome [6] | outcome [7] | outcome [8]

CC(C)CNCc1cccc(-c2ccc(CNc3ccc(C(=O)c4ccccc4)cc3)cc2)c1
inactive: growth inhibition [1] 0% | inhibition [2] 10% | inhibition [3] 0% | outcome [5] | outcome [6] | outcome [7] | outcome [8]
active: growth inhibition [4] 97%

CC1CC1C(=O)NC1CCN(CC2(c3ccccc3)CCCCC2)CC1 (stereo unspecified)
active: growth inhibition [1] 95% | growth inhibition [4] 97%
inactive: inhibition [2] -1% | inhibition [3] 0% | outcome [5] | outcome [6] | outcome [7] | outcome [8]

O=C(c1cc(-c2cccs2)[nH]n1)N1CCN(S(=O)(=O)c2ccc(Br)cc2)CC1
inactive: inhibition [2] -6% | inhibition [3] 3% | outcome [5] | outcome [6] | outcome [7] | outcome [8]
active: growth inhibition [1] 95% | growth inhibition [4] 93%

CN(C)C(CNC(=O)c1cc(-c2ccncc2)c(-c2ccc(NC(=O)Nc3cccc(F)c3)cc2)o1)c1ccccc1 (stereo unspecified)
inactive: inhibition [2] 11% | inhibition [3] 3% | outcome [5] | outcome [6] | outcome [7] | outcome [8]
active: growth inhibition [1] 99% | growth inhibition [4] 100%

COc1ccc(NC(=O)Nc2ccc(C)c(-c3ccc(C(=O)NCCN4CCCC4)cc3)c2)cc1
active: growth inhibition [4] 95%
inactive: growth inhibition [1] 1% | inhibition [2] 18% | inhibition [3] 3% | outcome [5] | outcome [6] | outcome [7] | outcome [8]

COc1cccc(C(O)CNc2ccnc(Nc3ccc(Cl)cc3)n2)c1 (stereo unspecified)
inactive: growth inhibition [1] 46% | inhibition [2] 31% | inhibition [3] -7% | outcome [5] | outcome [6] | outcome [7] | outcome [8]
active: growth inhibition [4] 99%

Cc1cc(NCCC(=O)Nc2ccccc2)nc(NCCc2ccccc2)n1
inactive: growth inhibition [1] 8% | inhibition [2] -8% | inhibition [3] -3% | outcome [5] | outcome [6] | outcome [7] | outcome [8]
active: growth inhibition [4] 99%

OCC1CCN(Cc2ccc(-c3cccc(-c4nc5ccccc5[nH]4)c3)cc2)CC1
inactive: growth inhibition [1] 6% | inhibition [2] 21% | inhibition [3] -1% | outcome [5] | outcome [6] | outcome [7] | outcome [8]
active: growth inhibition [4] 101%

Cc1cc(C)c2oc(-c3cccc(NC(=O)c4ccc([N+](=O)[O-])o4)c3C)nc2c1
active: growth inhibition [1] 67% | growth inhibition [4] 90%
inactive: inhibition [2] -1% | inhibition [3] 0% | outcome [5] | outcome [6] | outcome [7] | outcome [8]

O=C(Nc1ccccc1)N(Cc1ccccc1-c1cccc(CNCCc2ccccc2)c1)C1CCN(Cc2ccccc2)CC1
active: growth inhibition [1] 59% | inhibition [2] 95% | growth inhibition [4] 100%
inactive: inhibition [3] 4% | outcome [5] | outcome [6] | outcome [7] | outcome [8]

Cc1ccc(C(=O)Nc2cccc(CN3CCCN(Cc4ccc(O)cc4)CC3)c2)cc1
inactive: growth inhibition [1] 5% | inhibition [2] -4% | inhibition [3] -3% | outcome [5] | outcome [6] | outcome [7] | outcome [8]
active: growth inhibition [4] 88%

Cn1cc(CN2CCC(OC(c3ccccc3)c3ccc(Cl)cc3)CC2)cn1 (stereo unspecified)
inactive: inhibition [2] 39% | inhibition [3] 5% | outcome [5] | outcome [6] | outcome [7] | outcome [8]
active: growth inhibition [1] 61% | growth inhibition [4] 94%

COc1ccc2c(c1)[nH]c1c(/C=C/c3ccc([N+](=O)[O-])cc3)nccc12
inactive: inhibition [2] 4% | inhibition [3] 3% | outcome [5] | outcome [6] | outcome [7] | outcome [8]
active: growth inhibition [1] 63% | growth inhibition [4] 100%

CCNc1cc(C(=O)N[C@@H](Cc2ccccc2)[C@H](O)CNCC(C)C)cc(N2CCCC2=O)c1
active: growth inhibition [1] 97% | growth inhibition [4] 98%
inactive: inhibition [2] 16% | inhibition [3] 3% | outcome [5] | outcome [6] | outcome [7] | outcome [8]

CC1CN(c2cc(=O)n(Cc3ccc(NC(=O)Nc4ccc(-c5ccccc5)cc4)cc3)cn2)CC(C)N1 (stereo unspecified)
inactive: growth inhibition [1] 20% | inhibition [2] 0% | inhibition [3] -1% | outcome [5] | outcome [6] | outcome [7] | outcome [8]
active: growth inhibition [4] 87%

Cc1cc(N[C@@H](Cc2ccccc2)C(=O)NCCCOC(C)C)nc(NCCc2ccc(F)cc2)n1
active: growth inhibition [4] 101%
inactive: growth inhibition [1] 36% | inhibition [2] 15% | inhibition [3] 0% | outcome [5] | outcome [6] | outcome [7] | outcome [8]

Clc1ccc(Cl)c2[nH]c(CNCCCNc3nc4ccccc4[nH]3)cc12
inactive: growth inhibition [1] 39% | inhibition [3] -6% | outcome [5] | outcome [6] | outcome [7] | outcome [8]
active: inhibition [2] 88% | growth inhibition [4] 100%

CN(CCCN(C)c1cc(NC(=O)c2cccc(F)c2)ccn1)Cc1cccc(O)c1
inactive: growth inhibition [1] 4% | inhibition [2] -3% | inhibition [3] -1% | outcome [5] | outcome [6] | outcome [7] | outcome [8]
active: growth inhibition [4] 92%

COc1ccccc1/C=C/C(=O)N(C)C1CCN(CCCCCNC(=O)/C=C/c2ccc(Cl)c(Cl)c2)C1 (stereo unspecified)
active: growth inhibition [4] 94%
inactive: growth inhibition [1] 14% | inhibition [2] 10% | inhibition [3] -14% | outcome [5] | outcome [6] | outcome [7] | outcome [8]
